Glyco luc inh: N-linked glycosylation inhibition; D54 ERlucT glycosylation luciferase reporter, 24 h; percent of 100 nM tunicamycin response; reporter increase, % at 12.5 µM; hit rate 0.23% among 360,000;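 active means mean luciferase reporter signal, scaled so untreated is 0 and the glycosylation-blocking control 100, at or above a set limit in every replicate; inconclusive means mean reaches the limit but not every replicate does; inactive means mean below the limit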;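 further: luciferase carries N-glycosylation sites so blocking glycosylation raises the light; 0% = median of neutral control wells and 100% = median of 100 nM tunicamycin wells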
PfHsp90 set2: inhibits growth of yeast expressing Plasmodium falciparum Hsp90 | inhibition, % at 9.4 µM | S. cerevisiae expressing PfHsp90, BacTiter-Glo ATP, 48 h; yeast lacking PDR1 and PDR3 efflux regulators | hit rate 0.32% among 310,000;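 active means every replicate shows inhibition above about 80%, whatever the replicate mean, limit read from the data; inconclusive means mean inhibition reaches the set limit but some replicate falls short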;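 further: 0% = DMSO neutral controls and 100% = 20 µM radicicol positive controls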
Wnt act: activators of Wnt/beta-catenin signaling | AID 743398 | Wnt/beta-catenin reporter cell assay, activator, plate reader | activation, % at 9.35 µM | hit rate 1.2% among 300,000; in the data active means activation above about 30%, passing the limit was not always enough; inconclusive means no clear call, values can overlap the other calls;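 further: 0% = neutral control wells and 100% = positive control wells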
esBAF inh: SWI/SNF esBAF complex inhibition. mouse ES cells, Bmi1-luciferase knock-in reporter, 24 h; 100% = twice the neutral-well signal. reporter increase, % at 12.5 µM. hit rate 2% among 350,000. AID 602393; in the data active means activation above about 40%; inconclusive means no clear call, values can overlap the other calls;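 further: 0% = median of the plate's neutral control wells and 100% = double that signal; a rise in the Bmi1 reporter signal indicates esBAF inhibition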
Vif inh: inhibitors of HIV Vif. HEK293T cells, Vif self-association by quenched fluorescence, imaging, 24 h. inhibition, % at 7.49 µM. hit rate 0.35% among 340,000; in the data active means inhibition above about 50%, passing the limit was not always enough; inconclusive means no clear call, values can overlap the other calls; inactive means below about 31%
MITF act: MITF TRPM1 promoter activation in melanoma cells; hit rate 0.75% among 300,000; activation, % at 12.5 µM; SK-MEL-5 TRPM1-promoter luciferase, 24 h; % of positive control, neutral wells = 0;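 active means mean activation of at least 80% with every replicate also reaching 80%; inconclusive means mean reaches 80% but some replicate falls short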;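 further: 0% = neutral control wells and 100% = parthenolide positive control wells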
* marks the source's active call; other numbers are inactive results; ? = inconclusive; . = no result given. Most compounds without a hit are left out; they make up all but 3% or so of the library.

SMILES | Glyco luc inh | PfHsp90 set2 | Wnt act | esBAF inh | Vif inh | MITF act
COc1cccc(/C=C2\Oc3ccc(O)cc3C2=O)c1O | -15 | -2 | 38* | -65 | 7 | 16
COc1c(O)cnn(-c2ccccc2)c1=O | 1 | 8 | 1 | . | 3 | .
COc1n[nH]c(C(=O)Nc2cc(Cl)ccc2Cl)c1[N+](=O)[O-] | 3 | 21 | 1 | . | -1 | -3
COc1cc(/C=N/NC(=O)c2cccnc2)ccc1OC(=O)c1cc(OC)c(OC)c(OC)c1 | 3 | 7 | 2 | 5 | 25 | 7
COc1cc(/C=C/C(=O)OCC(=O)c2ccc[nH]2)cc(OC)c1OC | 2 | 2 | -4 | 2 | 0 | -1
C=CCNc1nc(-c2ccc3c(c2)OCCO3)cs1 | -5 | -1 | 42* | 1 | -7 | 29
O=c1c2cccc(Cl)c2nc2n1Cc1ccccc1-2 | 3 | -11 | 39* | . | -1 | .
CCOc1ccc2nc3c(cc2c1)CN(CCOC)C(=NC)S3 | -1 | 9 | 13 | . | -3 | 25
c1ccc(-c2cc(N3CCCCC3)ncn2)cc1 | -1 | 14 | -1 | 44* | 3 | 86*
N#Cc1cn(-c2ccccc2)nc1-c1ccc2c(c1)OCCO2 | 2 | -12 | 0 | 51* | 8 | 123*
Clc1ccc2[nH]c3c(c2c1)CCc1cn[nH]c1-3 | 4 | 110* | . | 24 | -4 | 9
COc1ccc(CNc2oc(-c3ccccc3)nc2C#N)cc1 | 1 | -12 | 6 | 0 | 4 | 5
CN(C)S(=O)(=O)c1ccc(C(=O)Nc2nc3ccccc3[nH]2)cc1 | -4 | -1 | 13 | 66* | -10 | 62
Cc1ccc(S(=O)(=O)N2CCOCC2)cc1NC(=O)CSc1ccccn1 | 0 | . | 0 | -3 | 18 | -11
CCC(C)(C)C1CCc2[nH]nc(C(=O)NC3CCCCC3)c2C1 (stereo not drawn) | -4 | 3 | 5 | 58* | -14 | 34
COc1cc(/C=C2\SC(=S)N(Nc3ncc(C(F)(F)F)cc3Cl)C2=O)ccc1O | -1 | 106* | 0 | 12 | 2 | -9
COc1ccc(NC(=S)NCCSc2ccc(C)cc2)c(OC)c1 | -1 | 1 | 61* | . | 3 | 7
c1cncc(C2OCC3(CO2)COC(c2cccnc2)OC3)c1 (stereo not drawn) | -2 | 24 | 11 | . | 11 | 4
Cc1cc2nn(-c3ccc(F)cc3)nc2cc1N | -13 | -20 | 19 | -13 | 3 | .
FC(F)(F)c1ccc(-c2csc(-c3ccno3)n2)cc1 | 2 | -30 | 23 | 50* | 0 | .
Cc1noc(C)c1NC(=O)Nc1ccc2c(c1)C(=O)N([C@H](C)CO)C[C@H](C)[C@@H](CN(C)C(=O)Cc1ccccc1)OCCCC[C@@H](C)O2 | . | . | . | -3 | . | .
CN(C)c1ccc(-c2cccc3nccn23)cc1 | 18 | . | 0 | 5 | 0 | .
COc1ccc(Oc2ccc(C(F)(F)F)cc2NC(=O)c2ccc(OC)cc2)cc1 | -3 | 26 | -1 | . | 3 | -6
C[C@H](CO)N1C[C@H](C)[C@@H](CN(C)Cc2ccc(-c3ccccc3)cc2)Oc2ccc(NS(C)(=O)=O)cc2C1=O | . | . | . | -4 | . | .
COc1cccc(Nc2nc(-c3ccc4c(c3)OCCO4)cs2)c1 | 0 | -15 | . | . | 1 | 87*
SMILES | Glyco luc inh | PfHsp90 set2 | Wnt act | esBAF inh | Vif inh | MITF act
COCCN1Cc2cccc(C(=O)Nc3ccc4c(c3)OCCO4)c2C1=O | -5 | -27 | -3 | 6 | -6 | 0
Cc1n[nH]c(=O)nc1N/N=C/c1ccco1 | 0 | -2 | 49* | . | 1 | 17
Cc1ccc(C(=O)N/C(=C\c2ccco2)C(=O)NCCc2c[nH]c3ccccc23)cc1 | 30* | -7 | -1 | . | -3 | -3
O=C(Cc1cccs1)N/N=C/C(Br)=C/c1ccccc1 | 4 | -5 | . | 51* | -7 | 107*
COc1ccc(C(=O)Nc2nc(-c3cccs3)cs2)cc1 | 0 | . | . | 84* | -14 | 45
Cc1ccc(Nc2nc3ccccc3o2)cc1F | 0 | 7 | 31* | 14 | -24 | 12
CC(C)(C)c1ccc(C(=O)NCCCNC(=O)c2cccnc2)cc1 | 0 | -44 | -4 | 47* | -21 | 12
CCNC(=O)C[C@@H]1CC[C@@H]2[C@H](COC[C@@H](O)CN2C(=O)Nc2c(C)noc2C)O1 | . | . | . | -5 | . | .
CC(=O)c1cccc(NC(=O)NNC(=O)c2ccc3ccccc3c2)c1 | . | -4 | -3 | . | . | 5
O=C(Cn1nnc(-c2cccs2)n1)NCCc1ccccc1 | -2 | -1 | . | 8 | -1 | 6
COc1ccc(-c2ccc3oc(-c4ccsc4)cc(=O)c3c2)cc1F | 2 | -23 | 7 | 45* | 0 | 50
CCOC(=O)CSc1nc(-c2ccccc2)nc2ccccc12 | 0 | 4 | -3 | -12 | -5 | 0
CNc1nc(-c2ccc(Cl)cc2)cs1 | -1 | -23 | . | 52* | 26 | ?
Cc1ccsc1C(=O)OCC(=O)NC1CC1 | 4 | -20 | 1 | 8 | -12 | 5
CC(=O)c1c(C)[nH]c(C(=O)Nc2ccc(C)cc2Br)c1C | 3 | -37 | 26 | 86* | -5 | ?
O=C(Nc1cccc(C(=O)N2CCOCC2)c1)C1CC1 | 2 | 42 | -2 | -1 | 2 | -2
CC(=O)Nc1ccc(CC(=O)Nc2ccc3c(c2)OC2(CCCC2)O3)cc1 | 0 | . | -6 | 46* | -8 | .
C[C@H](CO)N1C[C@H](C)[C@H](CN(C)S(=O)(=O)c2ccccc2)Oc2ccc(NC(=O)c3ccncc3)cc2C1=O | . | . | . | 4 | . | .
O=Cc1cccc(OC(=O)/C=C/c2ccco2)c1 | 1 | 15 | 9 | 48* | -5 | .
CC(OC(=O)c1ccccc1CCc1ccccc1)C(N)=O (stereo not drawn) | -4 | 10 | 0 | -7 | -17 | -8
O=C(NC1CCCC1)C1CCC(CNS(=O)(=O)c2cccs2)CC1 (stereo not drawn) | -2 | -20 | -4 | . | 2 | 9
CNc1nn(-c2cccc(Cl)c2)nc1N | 0 | . | . | 62* | -12 | 57
Brc1cccc(Nc2nc(-c3cccnc3)cs2)c1 | 1 | -16 | 27 | 49* | -12 | 16
CCOC(=O)c1ccc(Nc2ncnc3ccccc23)cc1 | -5 | -5 | 5 | 15 | -5 | 56
C/C(=C\C(=O)Nc1cc(C)on1)c1ccccc1 | 3 | 4 | . | ? | -7 | 82*

Compound activity (PubChem BioAssay)
